In PubChem BioAssay (NCI):
Compounds without any hit were thinned out: in the full panel of roughly 83,000, 20% have a hit.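 48-hour exposure, single concentration, 96-well plates; percent growth endpoint where 0 means no net growth. Active: below 10.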 Values without a mark were called inactive. Activity calls are given as the source filed them.

Key:
Test in all cases: NCI-60 one-dose screen, 48 h (100 = growth as untreated, 0 = no growth, -100 = all killed)
[1] = tested on: DU-145 prostate; conditions: 10 µM unless noted
[2] = tested on: K-562 leukemia; conditions: 10 µM unless noted
[3] = tested on: MALME-3M melanoma; conditions: 10 µM unless noted
[4] = tested on: MDA-MB-231 breast; conditions: 10 µM unless noted
[5] = tested on: RXF 393 renal; conditions: 10 µM unless noted
[6] = tested on: SF-268 CNS; conditions: 10 µM unless noted
[7] = tested on: SF-295 CNS; conditions: 10 µM unless noted
[8] = tested on: UACC-257 melanoma; conditions: 10 µM unless noted
[9] = tested on: M14 melanoma; conditions: 10 µM unless noted
[10] = tested on: SNB-75 CNS; conditions: 10 µM
[11] = tested on: SNB-19 CNS; conditions: 10 µM unless noted
[12] = tested on: U251 CNS; conditions: 10 µM unless noted
[13] = tested on: PC-3 prostate; conditions: 10 µM unless noted
[14] = tested on: SK-MEL-5 melanoma; conditions: 10 µM unless noted
[15] = tested on: UACC-62 melanoma; conditions: 10 µM unless noted
[16] = tested on: LOX IMVI melanoma; conditions: 10 µM unless noted
[17] = tested on: SK-MEL-28 melanoma; conditions: 10 µM unless noted
[18] = tested on: SF-539 CNS; conditions: 10 µM unless noted
[19] = tested on: HCT-15 colon; conditions: 10 µM unless noted
[20] = tested on: HT29 colon; conditions: 10 µM unless noted

Row | SMILES | growth [1] | growth [2] | growth [3] | growth [4] | growth [5] | growth [6] | growth [7] [%] | growth [8] | growth [9] | growth [10] [%] | growth [11] | growth [12] | growth [13] | growth [14] | growth [15] | growth [16] | growth [17] | growth [18] | growth [19] | growth [20]
1 | O=[N+]([O-])c1cc(S(=O)(=O)Oc2ccccc2)ccc1Cl | -81% (active) | 1.22% (active) | -68.8% (active) | 40.7% | 35% | 24.2% | 28.7 | 45.4% | -21.5% (active) | 52.2 | 30.6% | 0.0855% (active) | 25.5% | 6.43% (active) | 65.8% | -80.1% (active) | -18% (active) | – | – | –
2 | O=C(Nc1cccc(-n2cc(-c3ccncc3)c(-c3ccc(Cl)c(O)c3)n2)c1)Nc1ccc(Cl)c(Cl)c1 | 25.9% | 11.4% | 10.3% | -0.72% (active) | 4.46% (active) | 29.1% | – | -17.3% (active) | 17.2% | – | 30.3% | 12.4% | 5.43% (active) | -40.2% (active) | 14.9% | 21.9% | 24.6% | 37% | 19.8% | 45.9%
3 | O=C1/C(=C/c2ccc(Cl)cc2)CN(Cc2cn(CCNc3ccnc4cc(Cl)ccc34)nn2)C/C1=C\c1ccc(Cl)cc1 | -97.3% (active) | -34.5% (active) | -69.5% (active) | -43.2% (active) | -94.5% (active) | -78% (active) | – | -92.1% (active) | -70.5% (active) | – | -92.2% (active) | -100% (active) | -86.5% (active) | -100% (active) | -87.1% (active) | -93% (active) | -100% (active) | -97% (active) | -82% (active) | -100% (active)
4 | COc1cc(-c2nn(-c3cccc(NC(=O)c4ccc(N5CCOCC5)c(C(F)(F)F)c4)c3)cc2-c2ccncc2)ccc1Cl | 10.9% | 1.22% (active) | 36.2% | -25.2% (active) | -45.2% (active) | 22.5% | – | 24.3% | 1.42% (active) | – | 45.1% | 2.49% (active) | 8.17% (active) | 3.41% (active) | 8.35% (active) | 13.7% | 28.4% | -68.9% (active) | 16.7% | -13.3% (active)
5 | O=C(Nc1cccc(-n2cc(-c3ccncc3)c(-c3ccc(Cl)c(O)c3)n2)c1)c1ccc(N2CCOCC2)c(C(F)(F)F)c1 | 52.7% | 7.96% (active) | 10.7% | 23.4% | -26% (active) | 55.5% | – | 38.9% | 22.7% | – | 65.7% | 11.8% | 27.2% | 50.8% | 49.2% | 9.98% (active) | 1.14% (active) | 41.6% | 26.2% | 98%
6 | Nc1cc2c([nH]c[n+]2CC#CCCl)c(SCC#CCCl)n1 | -5.81% (active) | 5.47% (active) | -46.4% (active) | -50.2% (active) | -90.5% (active) | -9.39% (active) | – | -59.5% (active) | -90.9% (active) | – | -66.8% (active) | -64.8% (active) | -20.3% (active) | -93.3% (active) | -91.5% (active) | -91% (active) | – | -75.3% (active) | -43.3% (active) | -50.3% (active)
7 | OC(c1cc2cc(Br)ccc2c2cc(Br)ccc12)C1CCCCN1 (stereo not drawn) | -93.5% (active) | -72.2% (active) | -57.5% (active) | -73.5% (active) | -94.1% (active) | -84.5% (active) | – | -82.9% (active) | -75.8% (active) | – | -70.9% (active) | -94.5% (active) | -88.5% (active) | -1.27% (active) | -79.4% (active) | -62% (active) | -93.2% (active) | -82.9% (active) | -71.6% (active) | -82.5% (active)
8 | COc1ccc(/C=C2\CN(Cc3cn(CCNc4ccnc5cc(Cl)ccc45)nn3)C/C(=C\c3ccc(OC)c(OC)c3)C2=O)cc1OC | 0.0798% (active) | 2.21% (active) | -27.7% (active) | -0.28% (active) | -52.1% (active) | 9.6% (active) | – | 5.32% (active) | 3.7% (active) | – | 58.1% | 6.39% (active) | 12.1% | 10.8% | 7.74% (active) | -28.3% (active) | 21.6% | -12.5% (active) | 76% | -42.4% (active)
9 | O=S(=O)(NCCNc1nccc(-c2c(-c3cccc(O)c3)nc3sccn23)n1)c1ccc(F)cc1 | 78.6% | 47.8% | 18.3% | 77.6% | 52.5% | 73.3% | – | -0.678% (active) | 27.3% | – | 111% | 79.4% | 65.7% | 39.8% | 16.7% | 38.5% | 43.5% | 96.5% | 81% | 38.3%
10 | Nc1nc(=O)c2ccccc2s1 | 124% | 122% | 110% | 109% | 118% | 113% | 105 | 118% | 107% | 94.1 | 104% | 111% | 99.4% | 116% | 97.2% | 104% | 121% | – | 101% | –
11 | COc1ccc(N2CCN(Cc3cc(C(=O)/C=C/c4c[nH]c5ccccc45)ccc3O)CC2)cc1 | 114% | 101% | 95.6% | 103% | 104% | 101% | – | 102% | 102% | – | 100% | 95% | 88.3% | 99.6% | 101% | 97.2% | 110% | 96.6% | 98.7% | 106%
12 | NC(=N\N=C/c1ccc(O)cc1)/C(N)=N\N=C/c1ccc(O)cc1 | 63% | 23.7% | 65.3% | 64.8% | 105% | 58.4% | 29.2 | 85.4% | 39.5% | 94.4 | 92.7% | 72.3% | 33.1% | 28.7% | 30.3% | 28.7% | 88.2% | – | – | 105%
13 | COc1ccc(C2C=C(c3ccc(Cl)cc3)N=C3SC=C(C)N32)c(Br)c1 (stereo not drawn) | -31.5% (active) | 5.84% (active) | 43.6% | 58.2% | -7.69% (active) | 43.4% | – | 39.4% | 28.3% | – | 78.2% | 49.7% | 60.7% | – | 58.1% | 16.7% | 38.4% | 37.3% | 25.4% | 4.51% (active)
14 | Fc1ccc(Nc2nc(NCCNc3ccnc4cc(Cl)ccc34)nc(N3CCOCC3)n2)cc1 | 75% | 1.44% (active) | -63.1% (active) | 20.1% | 21.3% | 66.6% | – | -88.8% (active) | -42.7% (active) | – | 86.7% | 39% | 38.2% | 43.2% | 47.7% | 15.5% | -98.5% (active) | 69.3% | 10.5% | -45.5% (active)
15 | COc1cc(-c2nn(-c3cccc(NC(=O)Nc4ccc(Cl)c(C(F)(F)F)c4)c3)cc2-c2ccncc2)ccc1Cl | 20.3% | 3.8% (active) | -14.9% (active) | -52.4% (active) | -27.8% (active) | 13.8% | – | -37.6% (active) | -11.6% (active) | – | 26.4% | -20.9% (active) | -19% (active) | -65.3% (active) | -43.8% (active) | 1.06% (active) | 8.8% (active) | 6.56% (active) | 9.91% (active) | -0.5% (active)
16 | COc1ccc(C2C=C(c3ccc(OC)c(OC)c3)N=C3SC=C(C)N32)c(Br)c1 (stereo not drawn) | 109% | 96.5% | 99% | 112% | 106% | 105% | – | 117% | 101% | – | 110% | 96.3% | 103% | 100% | 106% | 109% | 110% | 93.6% | 92.8% | 107%
17 | COc1cc(-c2nn(-c3cccc(NC(=O)Nc4cccc(C(F)(F)F)c4)c3)cc2-c2ccncc2)ccc1Cl | 9.75% (active) | 1.6% (active) | -32.1% (active) | -28.8% (active) | -69.8% (active) | 2.35% (active) | – | -52.9% (active) | -61.5% (active) | – | 23.5% | -82.2% (active) | -23% (active) | -97.8% (active) | -76.1% (active) | -64.2% (active) | -18.6% (active) | -34.2% (active) | 5.28% (active) | -64% (active)
